Bioassay records from PubChem BioAssay.
The list is not random: actives were taken first. Their share in the collection is about 21%.
D3 ag – agonists of human D3 dopamine receptor | P35462 | D3R DiscoveRx beta-arrestin cells, luminescence, 90 min | max activation, % | hit rate 0.58% among 410,000; in the data active = max activation above about 30%; also: 0% is about no effect
Target sequence (P35462 whole entry, looked up): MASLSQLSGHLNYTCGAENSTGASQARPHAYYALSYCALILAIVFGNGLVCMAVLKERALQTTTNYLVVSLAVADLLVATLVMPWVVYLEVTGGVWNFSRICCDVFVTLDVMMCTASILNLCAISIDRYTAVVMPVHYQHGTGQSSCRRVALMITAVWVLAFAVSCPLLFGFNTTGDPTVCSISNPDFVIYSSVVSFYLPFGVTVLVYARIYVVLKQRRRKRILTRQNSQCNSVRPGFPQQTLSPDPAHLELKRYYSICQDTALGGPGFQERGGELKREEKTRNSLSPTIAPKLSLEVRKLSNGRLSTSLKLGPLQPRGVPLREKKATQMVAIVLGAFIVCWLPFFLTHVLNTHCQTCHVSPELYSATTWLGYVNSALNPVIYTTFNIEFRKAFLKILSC
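Cells at 1500/well, incubated overnight, then treated with pinned compounds (dopamine as control) for 90 min at 37 degrees C. DiscoveRx reagent added for 30 - 60 minutes at room temperature; luminescence read.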
DRD3 antagonist – antagonists of human D3 dopamine receptor; hit rate 2.5% among 360,000; max response, negative = inhibition, %; D3R cells, DiscoveRx beta-arrestin luminescence, antagonist mode; active compounds read low; in the data active = max response below about -50%; inconclusive = no clear call, values can overlap the other calls; also: % is scaled to controls: 0 for no effect and ±100 for the full control effect
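Cells plated overnight at 1500 cells/well, then exposed to library compounds with dopamine controls for 90 minutes at 37 degrees C. DiscoveRx reagent added for 30–60 minutes at room temperature; luminescence read, quantitative HTS format.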
ClpP mod – qHTS Assay for Activators of ClpP; AID 651965, 2013; Potency, µM (doses to about 57.5 µM), for the others: at the highest dose activity change, negative = active; hit rate 1.9% among 340,000; ATP-dependent Clp protease proteolytic subunit (Bacillus subtilis (strain 168)), P80244; purified B. subtilis ClpP, FRET peptide cleavage, 20 min; active = well fitted falling curve with a large enough effect; inconclusive = small, poorly fitted or top-dose-only effect; inactive = no such curve, though single readings can be large or run the other way; also: potency is read from the fitted curve at half-maximal effect; the source files actives as falling curves though it sought activators and does not explain the sign; nearly all actives have a fitted effect of over 65% in size
Target sequence (P80244 whole entry, looked up): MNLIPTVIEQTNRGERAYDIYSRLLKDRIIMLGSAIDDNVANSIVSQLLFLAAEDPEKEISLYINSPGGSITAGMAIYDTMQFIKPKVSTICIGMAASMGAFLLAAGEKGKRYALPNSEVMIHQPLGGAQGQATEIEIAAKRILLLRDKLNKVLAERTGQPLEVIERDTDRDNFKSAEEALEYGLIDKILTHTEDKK
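FRET quenching reversal measured ClpP activation: 10 microg/mL B. subtilis ClpP at pH 8 with the FRET-FV decapeptide, read at 430 nm after 320 nm excitation. The 20-min minus 0-min signal was scaled between DMSO/no-enzyme wells and ADEP (5.8 microM final).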
IL1B secr inh – inhibitors of inflammasome signaling (IL-1 beta secretion); activity change, % at 57.5 µM; AID 743279; THP-1 LPS/ATP IL-1B secretion, AlphaLISA, 16 h; active compounds read low; hit rate 4.7% among 360,000; in the data active = activity change below about -50%; inconclusive = mostly about -30% to -49%; also: % is scaled to controls: 0 for no effect and ±100 for the full control effect
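Secreted IL-1B measured by AlphaLISA bead assay after 16 h compound exposure of THP-1 cells; compounds (final up to 57.5 uM) added 1 h before LPS (250 ng/mL) and ATP (1.25 mM) stimulation; lower signal means less secretion.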
TDP1 cell CPT – growth inhibition of DT40 Tdp1-/-;hTDP1 cells with camptothecin (screen for TDP1 inhibitors); Potency, µM (top dose mostly 46.2 µM), for inactives: at the highest dose activity change, negative = growth inhibition, hits mostly inhibitors; chicken DT40 Tdp1-/-;hTDP1 cells + 20 nM CPT, ATP luminescence, 48 h; hit rate 12% among 420,000; also: potency is read from the fitted curve at half-maximal effect; % is scaled to controls: 0 for no effect and ±100 for the full control effect; nearly all actives have a fitted effect of over 55% in size
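Chicken DT40 Tdp1-/- cells stably complemented with human TDP1 were seeded at 400 cells/well in medium containing 20 nM camptothecin, exposed to pin-transferred compounds, and grown at 37 °C for at least 48 hr. Viability was read as ATP luminescence.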
DT40 TDP1 no CPT – qHTS for Inhibitors of human tyrosyl-DNA phosphodiesterase 1 (TDP1): qHTS in cells in absence of CPT; DT40 Tdp1-/- hTDP1 cells, no CPT, ATP luminescence, 48 h; Potency, µM (doses to about 46.2 µM), without a hit: at the top dose activity change, negative = growth inhibition, actives largely listed as inhibitors; hit rate 15% among 420,000; AID 686978, 2013; also: potency is read from the fitted curve at half-maximal effect; % is scaled to controls: 0 for no effect and ±100 for the full control effect; nearly all actives have a fitted effect of over 55% in size
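Stably hTDP1-transfected Tdp1-null chicken DT40 cells were treated with library compounds minus camptothecin and grown for at least 48 hr at 37 °C, after which cellular ATP was quantified by luminescence.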
* hit, by the source's call. Unless noted, calls follow the shape of the dose curve; as a rule, active = well fitted inhibition curve with a large enough effect; inconclusive = small, poorly fitted or top-dose-only effect; inactive = flat fitted curve, though single readings scatter.

`O=C(NCc1nnnn1-c1ccc(F)cc1)C(=O)c1c[nH]c2ccccc12` gave D3 ag -5, DRD3 antagonist -9, ClpP mod 3%, IL1B secr inh 34, TDP1 cell CPT -21% and DT40 TDP1 no CPT inconclusive.
`C[C@@H](c1ccccc1)N1Cc2ccccc2Oc2cc(Br)ccc2S1(=O)=O` gave D3 ag -14, DRD3 antagonist -3, ClpP mod -2%, IL1B secr inh -8, TDP1 cell CPT inconclusive and DT40 TDP1 no CPT -25%.
CC(C)(C)c1ccc(-c2nnc3sc(-c4ccncc4)nn23)cc1 was read as D3 ag 10, DRD3 antagonist 6, ClpP mod -5%, IL1B secr inh -6, TDP1 cell CPT 13µM* and DT40 TDP1 no CPT inconclusive.
Screening Cc1cc(Nc2nc3ccccc3nc2Cl)n(-c2ccc([N+](=O)[O-])cc2)n1 returned D3 ag -10, DRD3 antagonist -16, ClpP mod 1%, IL1B secr inh -87*, TDP1 cell CPT 18µM* and DT40 TDP1 no CPT 13µM*.
Screening COc1cn(-c2ccccc2)nc1C(=O)NCc1ccc(C)cc1 returned D3 ag 2, DRD3 antagonist 15, ClpP mod 0%, IL1B secr inh -13, TDP1 cell CPT 3% and DT40 TDP1 no CPT inconclusive.
For CC1(C)CC(=O)C(N=Nc2cccc(S(=O)(=O)N3CCOCC3)c2)=C(O)C1 the results were D3 ag -6, DRD3 antagonist -29, ClpP mod -3%, IL1B secr inh 0, TDP1 cell CPT 3% and DT40 TDP1 no CPT 5%.
Screening COc1cc2c(cc1OC)C(c1ccccc1[N+](=O)[O-])=NCC2 returned D3 ag -1, DRD3 antagonist -15, ClpP mod 0%, IL1B secr inh 47, TDP1 cell CPT 5.8µM* and DT40 TDP1 no CPT 2.9µM*.
`COc1cc2c(cc1NC(=O)COc1ccc3ccccc3c1)oc1ccccc12` gave D3 ag 1, DRD3 antagonist 19, ClpP mod 3.2µM*, IL1B secr inh -2, TDP1 cell CPT inconclusive and DT40 TDP1 no CPT inconclusive.
`COc1ccc(C=O)c(-c2c(CCO)sc3ccccc23)c1` gave D3 ag 6, DRD3 antagonist 7, ClpP mod 1%, IL1B secr inh 43, TDP1 cell CPT inconclusive and DT40 TDP1 no CPT inconclusive.
COc1ccc(C#Cc2c(-c3ccccc3)n(-c3ccccc3)c3ccc(CO)cc23)cc1 was read as D3 ag -2, DRD3 antagonist 3, ClpP mod 4%, IL1B secr inh 0, TDP1 cell CPT inconclusive and DT40 TDP1 no CPT inconclusive.
CCN(CC)C(=O)CSc1nc2cc3c(cc2c(=O)n1CCCC(=O)NCc1ccc(OC)cc1)OCO3 was read as D3 ag 8, DRD3 antagonist 3, ClpP mod -2%, IL1B secr inh -26, TDP1 cell CPT inconclusive and DT40 TDP1 no CPT inconclusive.
Screening COc1ccc(OC)c(C(c2nnnn2CCc2ccccc2)N2CCN(c3ccccc3)CC2)c1 (stereo unspecified) returned D3 ag -5, DRD3 antagonist -7, ClpP mod -4%, IL1B secr inh -85*, TDP1 cell CPT inconclusive and DT40 TDP1 no CPT 35µM*.
`CN(C)/C=C/C(=O)c1ccc(Br)s1` gave D3 ag -9, DRD3 antagonist -23, ClpP mod -2%, IL1B secr inh -6, TDP1 cell CPT -13% and DT40 TDP1 no CPT 7%.
`CCC(C)(C)C1CCC2(CC1)NC(=O)N(CC(=O)N(C)CCOc1ccc(Cl)cc1)C2=O` (stereo unspecified) gave D3 ag 4, DRD3 antagonist 0, ClpP mod 3%, IL1B secr inh 18, TDP1 cell CPT inconclusive and DT40 TDP1 no CPT 23µM*.
For CCc1ccccc1NC(=O)CCC(=O)N1CC(C)Oc2ccc(C)cc21 (stereo unspecified) the results were D3 ag 10, ClpP mod -2%, TDP1 cell CPT inconclusive and DT40 TDP1 no CPT inconclusive.
`CCOC(=O)c1c(NC(=O)COc2ccccc2OCC)sc2c1CC(C)(C)NC2(C)C` gave D3 ag 17, DRD3 antagonist 25, ClpP mod -9%, IL1B secr inh -106*, TDP1 cell CPT 6.5µM* and DT40 TDP1 no CPT 5.8µM*.
COC(=O)c1cccc(C23CC4(C2)[C@H](CN(Cc2cccnc2)[C@@H]4c2ccccc2)C3c2ccc(C(F)(F)F)cc2)c1 (stereo partly specified) was read as D3 ag -6, DRD3 antagonist -13, ClpP mod -4%, IL1B secr inh 42, TDP1 cell CPT 16µM* and DT40 TDP1 no CPT 16µM*.
For O=C(CCC1CCCN(C(=O)C2(c3ccccc3)CC2)C1)N1CCN(c2ccccn2)CC1 (stereo unspecified) the results were D3 ag -4, DRD3 antagonist 4, IL1B secr inh inconclusive, TDP1 cell CPT inconclusive and DT40 TDP1 no CPT inconclusive.
`C=CCNC(=O)NC(=O)COC(=O)c1nc2nccc(C)n2n1` gave D3 ag 5, DRD3 antagonist -12, IL1B secr inh -3, TDP1 cell CPT 1% and DT40 TDP1 no CPT -6%.
For O=C(Nc1ccc(Cc2ccncc2)cc1)c1cc([N+](=O)[O-])ccc1N1CCOCC1 the results were D3 ag -5, DRD3 antagonist -2, ClpP mod 1%, IL1B secr inh 6, TDP1 cell CPT inconclusive and DT40 TDP1 no CPT inconclusive.
Screening O=C(N/N=C1\C2CN3CCN(C2)CC1(c1ccccc1)C3)c1ccc(F)cc1 returned D3 ag 0, DRD3 antagonist 6, IL1B secr inh 31, TDP1 cell CPT 7% and DT40 TDP1 no CPT 14%.
Screening O=C(Nc1ccccc1)c1cc(C2CCCCN2C(=O)OCc2ccccc2)on1 (stereo unspecified) returned D3 ag -11, DRD3 antagonist 18, ClpP mod -2%, IL1B secr inh 5, TDP1 cell CPT -21% and DT40 TDP1 no CPT -19%.
Screening CCCCCCC[n+]1ccc(/C=C/c2c[nH]c3ccccc23)c2ccccc21 returned ClpP mod 4%, TDP1 cell CPT 1µM* and DT40 TDP1 no CPT 1.1µM*.
Screening COc1ccc(N(Cc2ccccc2)S(=O)(=O)c2cccc(C(=O)Nc3ncccc3C)c2)cc1 returned D3 ag -11, DRD3 antagonist inconclusive, ClpP mod -10%, IL1B secr inh -5, TDP1 cell CPT inconclusive and DT40 TDP1 no CPT inconclusive.
